Data published in PubChem BioAssay (Tox21).
Results filed as inconclusive are left out. Active and inactive are the calls of the source. Unless noted, the call rests on the fitted dose curve; in most records, active means well fitted curve in the direction sought with a large enough effect in the repeat runs; inconclusive means weak or mixed curves; inactive means no such curve, though single readings can be large; an effect the other way counts as inactive or inconclusive.

Assays:
[1] = qHTS assay to identify small molecule antagonists of the estrogen related receptor (ERR) signaling pathway from Tox21 library - cell viability counter screen (AID 1224834); further: nearly all actives have a fitted effect of over 30% in size; further: potency means the concentration at half of the fitted maximal effect
Summary of the method: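 ERR reporter cells were plated 6 h before compound addition, then exposed to test compounds in DMSO for 17.5 h at 37 C. Viability was read as CellTiter-Fluor fluorescence after a 30-minute incubation at 37 C.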

[2] = qHTS assay to identify small molecule agonists of the constitutive androstane receptor (CAR) signaling pathway - cell viability counter screen (AID 1224836); further: series mostly up to about 92 µM; nearly all actives have a fitted effect of over 45% in size
Summary of the method: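 HepG2-CYP2B6-hCAR, 2500 cells/well, 4 h pre-incubation; cpd 15 conc + PK11195 0.75 uM final; 23 h, 37 C/5% CO2; CellTiter-Fluor, fluorescence.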

[3] = qHTS assay to identify small molecule antagonists of the constitutive androstane receptor (CAR) signaling pathway - cell viability counter screen (AID 1224837); further: series mostly up to about 92 µM; nearly all actives have a fitted effect of over 45% in size
Summary of the method: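 HepG2 cells stably expressing hCAR and a CYP2B6-2.2kb reporter were plated and pre-incubated 4 hr at 37 C/5% CO2, then given compounds at 15 concentrations plus 50 nM CITCO (final). After 23 hr, viability was read by CellTiter-Fluor fluorescence.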

[4] = target: Nuclear receptor subfamily 1 group I member 3 (Homo sapiens) (UniProt Q14994); assay: qHTS assay to identify small molecule antagonists of the constitutive androstane receptor (CAR) signaling pathway (AID 1224838); further: nearly all actives have a fitted effect of over 40% in size
Nuclear receptor subfamily 1 group I member 3 (Homo sapiens), sequence (Q14994 whole entry, looked up): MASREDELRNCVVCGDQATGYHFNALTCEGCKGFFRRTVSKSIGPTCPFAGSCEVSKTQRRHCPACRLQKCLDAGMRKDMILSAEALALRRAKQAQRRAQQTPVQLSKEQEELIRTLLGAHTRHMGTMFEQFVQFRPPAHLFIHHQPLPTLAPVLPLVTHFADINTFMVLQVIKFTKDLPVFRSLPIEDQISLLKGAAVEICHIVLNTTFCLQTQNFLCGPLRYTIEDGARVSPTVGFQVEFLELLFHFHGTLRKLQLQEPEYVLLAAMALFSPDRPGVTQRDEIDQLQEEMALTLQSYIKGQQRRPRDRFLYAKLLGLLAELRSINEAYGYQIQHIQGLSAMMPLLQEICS
Summary of the method: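 HepG2 cells stably co-transfected with hCAR and a CYP2B6-2.2kb luciferase reporter were seeded 4 h before compound addition at 15 concentrations. Cells were stimulated with 50 nM CITCO (final) for 24 h at 37 C; luciferase luminescence was then read.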

[5] = target: Nuclear receptor subfamily 1 group I member 3 (Homo sapiens) (UniProt Q14994); assay: qHTS assay to identify small molecule agonists of the constitutive androstane receptor (CAR) signaling pathway (AID 1224839); further: nearly all actives have a fitted effect of over 15% in size; further: potency means the concentration at half of the fitted maximal effect;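 on activation: HepG2 cells stably carrying human CAR and a CYP2B6 luciferase reporter; series mostly up to about 92 µM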
Summary of the method: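 HepG2-CYP2B6-hCAR cells, 2500/well, 4 h pre-incubation; compounds 15 conc.; PK11195 0.75 uM final; 24 h, 37 C/5% CO2; ONE-Glo luciferase read.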

[6] = qHTS assay to identify small molecule antagonists of the estrogen related receptor signaling pathway with the pleiotropic PPARgamma coactivator (PGC) from Tox21 10K library - cell viability counter screen (AID 1224840; active means well fitted cell-killing curve with a large enough effect in the repeat runs, not every such curve was filed as active; further: nearly all actives have a fitted effect of over 40% in size)
Summary of the method: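 PGC/ERR cells were seeded at 2,000 cells/well and left 6 hours at 37 C/5% CO2 before pin-tool addition of compounds in DMSO. After 17.5 hours at 37 C, CellTiter-Fluor was added and fluorescence read 30 minutes later.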

[7] = target: Thyrotropin receptor (Homo sapiens) (UniProt P16473); assay: qHTS assay to identify small molecule agonists of the thyroid stimulating hormone receptor (TSHR) signaling pathway (AID 1224843; calls by dose curve; further: nearly all actives have a fitted effect of over 45% in size)
Thyrotropin receptor (Homo sapiens), sequence (P16473 whole entry, looked up): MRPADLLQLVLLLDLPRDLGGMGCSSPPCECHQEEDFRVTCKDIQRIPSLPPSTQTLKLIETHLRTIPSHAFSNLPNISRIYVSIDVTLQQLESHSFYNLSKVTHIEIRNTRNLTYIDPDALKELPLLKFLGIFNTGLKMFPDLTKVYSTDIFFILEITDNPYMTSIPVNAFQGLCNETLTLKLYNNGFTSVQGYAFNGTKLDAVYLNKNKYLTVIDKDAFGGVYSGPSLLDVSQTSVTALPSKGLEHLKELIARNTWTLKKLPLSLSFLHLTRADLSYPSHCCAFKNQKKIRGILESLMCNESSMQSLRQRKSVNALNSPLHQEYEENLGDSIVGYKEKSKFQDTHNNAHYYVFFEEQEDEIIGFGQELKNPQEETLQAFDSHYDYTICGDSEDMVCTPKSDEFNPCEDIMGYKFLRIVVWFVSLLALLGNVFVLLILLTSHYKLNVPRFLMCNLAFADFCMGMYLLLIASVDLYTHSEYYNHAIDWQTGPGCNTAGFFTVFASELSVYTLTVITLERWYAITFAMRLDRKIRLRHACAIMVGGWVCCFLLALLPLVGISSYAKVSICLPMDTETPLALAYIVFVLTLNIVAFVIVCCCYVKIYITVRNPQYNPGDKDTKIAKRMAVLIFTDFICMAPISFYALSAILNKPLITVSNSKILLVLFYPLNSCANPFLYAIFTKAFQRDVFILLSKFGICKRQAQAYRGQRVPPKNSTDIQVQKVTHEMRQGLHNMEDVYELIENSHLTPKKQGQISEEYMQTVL
Summary of the method: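 Steps: seed 800 TSHR-HEK293 cells per well; add test compound and hold 30 min at ambient temperature; dispense cAMP-d2 then anti-cAMP cryptate; incubate 1 h at ambient; measure fluorescence intensity.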

[8] = qHTS assay to identify small molecule agonists of the hypoxia (HIF-1) signaling pathway - cell viability counter screen (AID 1224844; calls by dose curve; further: nearly all actives have a fitted effect of over 50% in size)
Summary of the method: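 HRE-bla ME-180 cells in medium with 0.5% dialyzed FBS were preincubated 5 hrs at 37C, exposed to compounds for 17 hrs, then viability was read as CellTiter-Glo luminescence after 30 min at room temperature, in the reporter wells.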

[9] = qHTS assay to identify small molecule agonists of H2AX (AID 1224845; active means well fitted activation curve with a large enough effect in the signal ratio in the repeat runs, not every such curve was filed as active; the % refers to the signal ratio)
Summary of the method: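 Wild-type CHO-K1 cells, plated overnight, exposed 3hr at 37C to 15 concentrations (0.76% DMSO final). Lysed, then HTRF anti-pH2AX (S139) cryptate and anti-H2AX-d2 antibodies, 24 hr room temperature; 665/620 nm emission read.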

[10] = qHTS assay to identify small molecule agonists of the hypoxia (HIF-1) signaling pathway (AID 1224846; active means well fitted activation curve with a large enough effect in the signal ratio in the repeat runs, not every such curve was filed as active; the % refers to the signal ratio)
Summary of the method: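 HRE-bla ME-180 cells (beta-lactamase reporter under hypoxia response element) were plated at 2,000 cells/well in medium with 0.5% dialyzed FBS, rested 5 hrs, then given compounds in DMSO for 17 hrs at 37C, 5% CO2. Reporter induction was read with CCF4-AM FRET substrate.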

[11] = qHTS assay to identify small molecule agonists of H2AX - cell viability counter screen (AID 1224847; calls by dose curve; further: top concentration of the series differs between compounds; nearly all actives have a fitted effect of over 30% in size)
Summary of the method: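 Cells plated first: CHO-K1, 1000 per well in 10% FBS medium, incubated overnight at 37C. Then 15-point compound titration added (final DMSO 0.76%) for 3 hr. Finally CellTiter-Glo added and luminescence read.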

[12] = qHTS RealTime-Glo MT Cell Viability Assay in HepG2 cells - 24 hour (AID 1224867); further: nearly all actives have a fitted effect of over 50% in size
Summary of the method: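 HepG2 cells (600/well) were dispensed with RealTime-Glo reagents, incubated 5 h at 37 °C, then treated with compounds in DMSO for up to 40 h. Nonlytic NanoLuc luminescence reflecting viable cells was read at each stated time point.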

[13] = qHTS RealTime-Glo MT Cell Viability Assay in HEK293 cells - 32 hour (AID 1224868); further: nearly all actives have a fitted effect of over 50% in size; further: potency means the concentration at half of the fitted maximal effect; on activity change, negative = cytotoxic: top concentration of the series differs between compounds
Summary of the method: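 HEK293 cells seeded with NanoLuc/prosubstrate reagent, rested 5 h at 37 C, then dosed and kept at 37 C up to 40 h. Nonlytic real-time luminescence from viable cells read at 0, 8, 16, 24, 32 and 40 h.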

[14] = A CellTox Green Cytotoxicity Assay to monitor cytotoxicity in HEK293 cells - 0 hour (AID 1224869); further: nearly all actives have a fitted effect of over 50% in size
Summary of the method: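 HEK293 cells premixed with CellTox Green dye were seeded at 600 cells/well and left 5 h at 37 C/5% CO2 before pin transfer of 23 nL compound in DMSO. Fluorescence from dye bound to dead-cell DNA was read during 40 h treatment.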

[15] = target: Luciferin 4-monooxygenase (Photinus pyralis) (UniProt P08659); assay: qHTS assay to identify small molecule inhibitors of firefly luciferase (AID 1224835); further: series mostly up to about 120 µM; nearly all actives have a fitted effect of over 25% in size
Luciferin 4-monooxygenase (Photinus pyralis), sequence (P08659 whole entry, looked up): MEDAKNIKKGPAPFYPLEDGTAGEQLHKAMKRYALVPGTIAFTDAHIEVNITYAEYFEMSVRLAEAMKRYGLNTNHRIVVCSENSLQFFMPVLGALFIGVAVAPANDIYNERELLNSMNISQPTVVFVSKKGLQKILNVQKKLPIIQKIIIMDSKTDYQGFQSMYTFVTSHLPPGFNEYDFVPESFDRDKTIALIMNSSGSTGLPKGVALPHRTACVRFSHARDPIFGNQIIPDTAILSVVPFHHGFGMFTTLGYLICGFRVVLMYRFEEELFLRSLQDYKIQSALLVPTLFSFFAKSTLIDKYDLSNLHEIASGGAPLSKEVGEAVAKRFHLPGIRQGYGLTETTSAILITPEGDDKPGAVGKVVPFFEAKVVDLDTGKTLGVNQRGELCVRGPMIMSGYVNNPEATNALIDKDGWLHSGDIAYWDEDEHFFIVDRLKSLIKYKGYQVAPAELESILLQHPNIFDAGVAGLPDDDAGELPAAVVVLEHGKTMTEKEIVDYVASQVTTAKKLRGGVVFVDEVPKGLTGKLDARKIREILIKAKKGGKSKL
Summary of the method: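 Biochemical qHTS: compounds run as interplate titrations against purified firefly enzyme, with D-luciferin and ATP each at its KM concentration. Light output recorded by CCD imaging.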

[16] = qHTS assay to identify small molecule antagonists of the estrogen related receptor signaling pathway with the pleiotropic PPARgamma coactivator (PGC) from Tox21 10K library (AID 1224841; call rule not given here; further: potency means the concentration at half of the fitted maximal effect; on activity, negative = inhibition: series mostly up to about 92 µM)
Summary of the method: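 PGC/ERR reporter cells were seeded at 2,000 cells/well and held 6 hours at 37 C/5% CO2 before pin-tool addition of compounds in DMSO. After 18 hours at 37 C, One-Glo was added and luminescence read after 30 minutes at room temperature.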

[17] = qHTS assay to identify small molecule agonists of the estrogen related receptor signaling pathway with the pleiotropic PPARgamma coactivator (PGC) from Tox21 10K library (AID 1224842); further: nearly all actives have a fitted effect of over 15% in size
Summary of the method: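 PGC/ERR reporter cell line, 2,000 cells per well, incubated 6 h at 37 C before 23 nL compound in DMSO was added. After 18 h at 37 C, One-Glo luminescence read following 30 min at room temperature.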

[18] = qHTS assay to identify small molecule antagonists of the estrogen related receptor (ERR) signaling pathway from Tox21 library (AID 1224848); further: nearly all actives have a fitted effect of over 50% in size; further: potency means the concentration at half of the fitted maximal effect
Summary of the method: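 Luminescent reporter read-out (ONE-Glo) from NTP's ERR cell line after 18 h treatment at 37 C with DMSO-dissolved Tox21 compounds; cells pre-plated 6 h beforehand at 2,000 per well.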

[19] = qHTS assay to identify small molecule agonists of the estrogen related receptor (ERR) signaling pathway from Tox21 library (AID 1224849; calls by dose curve; further: nearly all actives have a fitted effect of over 15% in size)
Summary of the method: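 ERR reporter cell line (NTP) seeded, rested 6 h at 37 C/5% CO2, then pinned with Tox21 compounds in DMSO. After 18 h at 37 C, ONE-Glo luciferase luminescence was read following 30 min at room temperature.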

[20] = qHTS RealTime-Glo MT Cell Viability Assay in HepG2 cells - 40 hour (AID 1224870); further: nearly all actives have a fitted effect of over 50% in size
Summary of the method: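 HepG2 cells (600/well) mixed with RealTime-Glo MT reagent, settled 5 h at 37 C/5% CO2 before compound addition. Nonlytic NanoLuc luminescence from viable-cell prosubstrate reduction read repeatedly during 40 h treatment at 37 C.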
On the % scale 0 is the no-effect control and ±100 the full control effect.

CCCCCCCCCCCCCCC(=O)O
inactive: Potency [1] | outcome [2] | outcome [3] | Potency [4] | Potency [5] | outcome [6] | Potency [7] | Potency [8] | Potency [9] | outcome [10] | outcome [11] | outcome [12] | Potency [13] | outcome [14]

CCN(Cc1ccccc1)c1ccccc1
inactive: Potency [15] | Potency [17] | Potency [7] | outcome [10] | outcome [11] | outcome [19] | outcome [14]
active: Potency [1] 24 µM | Potency [16] 42.7 µM | Potency [18] 30.3 µM | Potency [13] 19.3 µM

CC(=O)O[C@@]12CO[C@@H]1C[C@H](O)[C@@]1(C)C(=O)[C@H](O)C3=C(C)[C@@H](OC(=O)[C@H](O)[C@@H](NC(=O)OC(C)(C)C)c4ccccc4)C[C@@](O)([C@@H](OC(=O)c4ccccc4)[C@H]21)C3(C)C
active: Potency [1] 0.0668 µM | Potency [13] 0.0477 µM
inactive: Potency [15] | outcome [2] | outcome [6] | Potency [8] | Potency [9] | outcome [12] | outcome [14]

CCOc1ccc2nc(S(N)(=O)=O)sc2c1
inactive: Potency [1] | outcome [2] | outcome [3] | Potency [4] | outcome [6] | Potency [7] | Potency [8] | outcome [10] | Potency [13] | outcome [14] | Potency [20]
active: Potency [5] 7.5 µM

CCOC(=O)CCC(=O)OCC
inactive: Potency [1] | outcome [2] | outcome [3] | Potency [4] | Potency [5] | outcome [6] | Potency [16] | Potency [17] | Potency [7] | Potency [8] | Potency [9] | outcome [10] | outcome [11] | Potency [18] | outcome [19] | Potency [13] | outcome [14] | Potency [20]

CN1CCN(c2cc3c(nn2)Oc2ccccc2N3C)CC1
inactive: viability change, negative = cytotoxic [1] 4.08% [at 19 µM] | viability change, negative = cytotoxic [2] -2.12% [at 19 µM] | activity change, negative = cytotoxicity [3] -0.71% [at 19 µM] | activity, negative = inhibition [4] 125% [at 19 µM] | viability change, negative = cytotoxic [6] 2.34% [at 19 µM] | activation [7] -2.7% [at 19 µM] | activity change, negative = cytotoxicity [8] 1.97% [at 15.8 µM] | activation [10] 0.831% [at 15.8 µM] | activity change, negative = cytotoxicity [11] 0.295% [at 31.6 µM] | activity change, negative = cytotoxicity [12] -0.547% [at 15.8 µM] | activity change, negative = cytotoxic [13] 1.71% [at 15.8 µM] | cytotoxicity [14] -3.85% [at 15.8 µM] | activity change, negative = cytotoxic [20] 1.01% [at 15.8 µM]
active: Potency [5] 5.8 µM

COc1cc(C(=O)OC(COCCC(C)C)CN2CCOCC2)cc(OC)c1OC (centres undefined)
inactive: Potency [1] | outcome [2] | outcome [3] | Potency [4] | Potency [5] | outcome [6] | Potency [7] | Potency [8] | outcome [10] | outcome [11] | outcome [12] | Potency [13] | outcome [14]

CC1=NN(c2cccc(S(=O)(=O)O)c2)C(=O)C1
inactive: Potency [1] | outcome [2] | outcome [3] | Potency [4] | Potency [5] | outcome [6] | Potency [16] | Potency [17] | outcome [10] | outcome [11] | Potency [18] | outcome [19] | outcome [12] | outcome [14] | Potency [20]

C[N+]1(C)CCCC(OC(=O)C(O)(c2ccccc2)c2ccccc2)C1 (centres undefined)
inactive: Potency [1] | Potency [15] | outcome [2] | outcome [3] | outcome [6] | Potency [8] | outcome [11] | Potency [18] | outcome [19] | outcome [12] | Potency [13] | outcome [14] | Potency [20]
